As a reminder, the inhibition is the relative decrease from the control value, in per cent.

We go through 24 compounds from PubChem BioAssay AID2013 (Sanford-Burnham Center for Chemical Genomics, 2009).

Among all 290,000 compounds or so, about 370 (0.13%) were called active. The sample as a whole holds a higher share of actives than the screen did. Results with a measured potency or affinity are listed apart. A number with no mark means an inactive call.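 How the source made its calls: active means spots per cell inhibited over 60%, with over 100 cells counted and total cytoplasm intensity under 500,000; inconclusive means wells with under 100 cells, flagged as likely toxic; inactive means the rest.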

In the assay the target is G-protein coupled receptor 55 (Homo sapiens) (UniProt Q9Y2T6). Description: inhibition of LPI-stimulated GPR55 beta-arrestin translocation – imaging, U2OS, beta-arrestin-GFP, LPI agonist, primary screen (AID 2013).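 Further: U2OS cells stably carrying GPR55 and arrestin-GFP stimulated by 5 µM LPI near EC80; imaged beta-arrestin-GFP aggregate spots per cell after agonist stimulation; plate controls were LPI-stimulated DMSO wells for no effect and DMSO wells without LPI for full effect.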 The note with it: LPI antagonism, at 10 µM, active compounds read high.
Chain of G-protein coupled receptor 55 (Homo sapiens) (Q9Y2T6 whole entry, looked up): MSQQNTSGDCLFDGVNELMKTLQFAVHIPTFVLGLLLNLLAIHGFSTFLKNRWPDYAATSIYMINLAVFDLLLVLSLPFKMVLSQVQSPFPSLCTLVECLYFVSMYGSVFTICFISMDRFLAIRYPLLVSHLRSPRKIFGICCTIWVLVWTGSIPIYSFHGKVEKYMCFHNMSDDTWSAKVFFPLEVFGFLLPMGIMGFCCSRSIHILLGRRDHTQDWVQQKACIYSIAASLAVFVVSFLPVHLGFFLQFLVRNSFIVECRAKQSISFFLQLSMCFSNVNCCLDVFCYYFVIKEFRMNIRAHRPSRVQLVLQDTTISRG
On to `O=C(Cc1coc2ccc3ccccc3c12)NC1CCCc2ccccc21` (centres undefined), for which the inhibition is -1.1%. The result for `O=C(NCCNC(=O)c1cc(Cl)ccc1Cl)c1ccccn1` reads 3.4%; that for `COc1ccc(CCNC(=O)[C@H](C)NC(=O)[C@@H]2CSC3c4ccccc4C(=O)N32)cc1` (some centres undefined), 9.5%. The result for `CCC(NS(=O)(=O)c1ccc2c(c1)NC(=O)C(C)C(=O)N2)c1cccs1` (centres undefined) reads 1%. For `O=C(O)COc1ccccc1/C=C1\SC(=Nc2ccc(F)cc2)N(c2ccc(F)cc2)C1=O`, the inhibition was 12.7%.

With `O=C(NCC(=O)N1CCC2(CC1)NCCc1[nH]cnc12)c1ccc2ccccc2c1`, the inhibition was 15.2%. Turning to `Cc1ccc(OCCOc2cccc(Br)c2)c([N+](=O)[O-])n1`, the inhibition was 9.4%. As for `CCOC(=O)c1c(NC(=O)c2ccnn2C)sc(C)c1C`, the inhibition is 1.1%. For the compound `N#CCSc1ccsc1C(=O)Nc1ccc(F)cc1`, the inhibition was 2.6%. With `S=C(Sc1ccc(Cl)cc1)Sc1ccc(Cl)cc1`, the inhibition is 91.8% (active).

Take `COc1ccc2cc(C(=O)CS(=O)(=O)c3ccccc3)c(=O)oc2c1`: the inhibition is -4.7%. Regarding `CCOC(=O)/C(C#N)=C/c1cn(CCC(=O)O)nc1-c1cccc(Br)c1`, the inhibition is 1.6%.

Consider `COc1ccc(C(CCNC(C)c2ccccc2)C(C)C)cc1` (centres undefined), for which the inhibition is 15.3%. `COCCN1C=C(C(=O)OC)C(c2cc3c(cc2Br)OCO3)C(C(=O)OC)=C1`: the inhibition was 1%.

On to `C=CCN(C(=O)CNC(=O)c1ccco1)C(C(=O)NC1CCCCC1)c1ccccc1` (centres undefined), for which the inhibition is -5.9%.

For `NC(=S)Cc1nc2n(n1)Cc1ccccc1-2`, the inhibition is 5.2%. Consider `COc1ccc(S(=O)(=O)n2nc(OC(=O)c3c(-c4ccccc4Cl)noc3C)cc2N)cc1`, for which the inhibition was -4.9%. For `CCOC(=O)C1=C(C)NC(C)=C(C(=O)OC)C1c1cccc(Cl)c1Cl` (centres undefined), the inhibition was 85.2% (active). As to `CCn1c(=N)c(C(=O)OC)cc2c(=O)n3ccccc3nc21`, the inhibition is -3.4%.

Consider `Clc1cccc(-c2cc3nc4c(c(N5CCOCC5)n3n2)CCCC4)c1`, for which the inhibition was -8.9%. Turning to `CNC(=O)c1sccc1Oc1ccc(F)cc1[N+](=O)[O-]`, the inhibition was 8.2%. As to `CCN(CC(O)Cn1c2ccccc2c2ccccc21)S(=O)(=O)c1ccc(C)cc1` (centres undefined), the inhibition is 22.4%. As for `COc1ccc(CCN2C(=O)c3[nH]nc(-c4ccccc4O)c3C2c2ccccc2)cc1OC` (centres undefined), the inhibition is 1.6%.

Consider `O=C(c1ccccc1[N+](=O)[O-])N1CCN(Cc2ccc3c(c2)OCO3)CC1`, for which the inhibition was 0.2%.
